# The campaign covered roughly 48,000 compounds. About 13,000 (27%) showed an effect of 50% or more. The list shows a part of the results.
# Test system: Wolbachia pipientis
# Assay: Anti-Wolbachia Cell-Based Screen
# Assay type: functional
# Design: scale not given: in the data most compounds retested in dose-response had high values
# Conditions: 5 µM
row,SMILES,Percent Effect [%]
1,CC(NCCCn1ccnc1)c1ccc(N2CCOC2=O)cc1 (stereo not given),-1.07
2,Cc1ccccc1N1CCN(C(=O)c2cnc(N(C)C)nc2C)C(C)C1 (stereo not given),26.11
3,COCc1nc(CN2CCN(c3ccc(OC)cc3)C(=O)C2C)no1 (stereo not given),94.02
4,O=C(c1cccs1)N1CCN(C(=O)c2ncoc2-c2ccco2)CC1,-2.664
5,CCCC(C#N)NC(=O)c1sccc1CC (stereo not given),99.07
6,Cc1cccc(C2CCCN(C(=O)CN3CCC(C(N)=O)CC3)C2)c1 (stereo not given),-7.369
7,COc1cc(CN2CCN(c3cccc(OC)c3)C(=O)C2)cc(OC)c1,-15.09
8,COC(=O)C1CCN(C(=O)c2ccc(C)c(NS(C)(=O)=O)c2)CC1,-2.362
9,Cl.O[C@@H]1CN(Cc2cccc(F)c2)CC[C@H]1NCc1ccccn1,63.1
10,CC(C)[C@H](NS(C)(=O)=O)C(=O)NCc1cc(-c2ccccc2)n[nH]1,101.1
11,COc1nc(C)ccc1CNC(=O)NC(C)(C)c1ncc(C)s1,40.1
12,Cc1nn(CC(=O)N2CCCCC2Cn2cccn2)c(C)c1Cl (stereo not given),-2.313
13,CC(C)CN1CCS(=O)(=O)[C@@H]2CCN(S(=O)(=O)C3CC3)CC[C@@H]21.O=C(O)C(F)(F)F,4.008
14,COC(=O)c1cccc(CN(C)C(C)c2ccccn2)c1 (stereo not given),109
15,Cc1cc(=O)c(C(=O)Nc2cccc(CCN3CCCC3)c2)c[nH]1,-5.108
16,O=C1COc2c(cccc2C(=O)N2CCCCC2Cn2cccn2)N1 (stereo not given),-1.784
17,CCOC(=O)[C@H]1[C@@H](O)C(=O)N(C)C12CCN(C(=O)CC(C)C)CC2,122.2
18,Fc1ccc(CN2CCOC(Cn3cncn3)C2)c2ncccc12 (stereo not given),-8.547
19,O=C(COC[C@@]12CCC[C@@H]1CN(C1CCC1)C2)N1CCCC1.O=C(O)C(F)(F)F,106.1
20,CC(CNC(=O)CCCc1ccccn1)c1ccsc1 (stereo not given),1.971
21,c1ccc(CN2CCC(NCCSc3ncn[nH]3)C2)cc1 (stereo not given),12.73
22,CCSCCC(=O)NCc1cc2n(n1)CCN(C(=O)N(C)C)C2,-0.2016
23,Cc1nc(N2CCCC2)nc(C)c1NS(=O)(=O)c1ccccc1F,-5.726
24,CN(C)CCN1CCOCC2(CCCN(C(=O)c3ccoc3)C2)C1.O=C(O)C(F)(F)F.O=C(O)C(F)(F)F (stereo not given),-7.918

row,SMILES,Percent Effect [%]
1,O=C(CC1CCCC1)N1C[C@H](Oc2cccnc2)[C@H]2OCCC[C@H]21.O=C(O)C(F)(F)F,105.6
2,CC(O)CC(C)(C)CNC(=O)NCc1cccc(-n2cncn2)c1 (stereo not given),-1.907
3,CNS(=O)(=O)c1ccc(CN2CCCN(CC(C)C)CC2)cc1,8.265
4,Cc1cc(C)n(-c2ccc(CNCc3ccc(OC(C)C)cc3)cn2)n1,-13.05
5,CCc1ccc(CN2CC[C@H]3[C@H]2CC(=O)N3Cc2cccc(C)n2)o1.O=C(O)C(F)(F)F.O=C(O)C(F)(F)F,105.5
6,O=C1C[C@@H]2CCN(Cc3ccccc3)C[C@@H]2CCN1C1CCCCC1,-3.832
7,O=C(c1cnc(NCC2CCCO2)c(Cl)c1)N1CCOCC1 (stereo not given),2.383
8,O=C(c1ccccc1N1CCOCC1)N1CCCC1Cn1cccn1 (stereo not given),-6.576
9,O=C(O)CN1CCC(c2ccccc2)CC1,-2.297
10,COc1ccc2c(C(=O)N(C)C)cc(-c3cnc(N)nc3)nc2c1,-11.66
11,Cn1cc(CN2C[C@H]3CCC[C@@H](CNc4nccn4C)[C@H]3C2)cn1.O=C(O)C(F)(F)F,-10.56
12,Cc1noc([C@@H]2C[C@H](NS(=O)(=O)Cc3ccccc3)CN2C)n1,-2.99
13,Cc1nc(N2CCC3(CCCN(CC4CC4)C3=O)C2)c2sccc2n1 (stereo not given),-31.46
14,CC(=O)N1CCC(c2ccnc(Nc3cc(C(F)(F)F)ccn3)n2)C1 (stereo not given),158.6
15,O=c1[nH]c(N2CC(O)C2)nc2c1cnn2-c1ccccc1,21.25
16,CN(C)Cc1nn(C)c2c1CCN(C(=O)CC1CC1)C2.O=C(O)C(F)(F)F,5.365
17,Cc1c(CN2CCCC2(C)C(=O)NC2CCCC2)cnn1C (stereo not given),156.7
18,COc1ccc(CNC(=O)CNc2cc3c(cc2Cl)OCCO3)cc1,11.87
19,CCc1ccc(CN2CCCC(CO)(CCOC)C2)cc1 (stereo not given),-6.434
20,CS(=O)(=O)c1nccn1CCOc1ccccc1F,21.64
21,CC1COc2ccccc2N1C(=O)c1cscn1 (stereo not given),-0.3654
22,CCc1nc(CC(=O)N2CCC(C(=O)N(CC)CC)CC2)cs1,9.803
23,O=C(C1CCN(Cc2nc(-c3ccco3)no2)CC1)N1CCCC1,109.9
24,CCN1CC[C@@]2(C(=O)N3CCOCC3)CCN(S(=O)(=O)CC)CC[C@@H]12.O=C(O)C(F)(F)F,-35.9

row,SMILES,Percent Effect [%]
1,O=C(CCN1CCCO1)N1CC[C@@H](CNC(=O)N2CCCC2)[C@H](O)C1,5.965
2,Cc1ccc(CN2C[C@H](OCCN(C)C)[C@H]3COC[C@H]32)o1.O=C(O)C(F)(F)F.O=C(O)C(F)(F)F,118.1
3,COCCN1C[C@@H]2CN(C(=O)CC3CC3)C[C@@H]2C1=O,3.353
4,Cc1cc(N(C)C)nc(NC2CCc3nc(C)nn3C2)n1 (stereo not given),0.6524
5,COc1ccc(Oc2ccc(CNC(=O)C3CCS(=O)(=O)C3)cn2)cc1 (stereo not given),-6.307
6,O=C(C1CN(CC2CC2)CC12CCOCC2)N1CCOCC1.O=C(O)C(F)(F)F (stereo not given),0.7969
7,CC(C)NC(=O)CC(C)NC(=O)N(C)Cc1cc(Cl)cn1C (stereo not given),-3.888
8,O=C(NCC1CCOC1)Nc1ccc(OCC(F)(F)F)nc1 (stereo not given),-13.99
9,CC(C)[C@H](Nc1nc(C2CCCC2)nc2c1cnn2C)C(N)=O,-0.02427
10,CCc1c(C(=O)NCC(=O)OCC2CC2)cnn1-c1ccc(C)cc1,-8.085
11,CCOCCN1CCN(c2ccc(C#N)cn2)CC1CC (stereo not given),137.2
12,Cc1nonc1C1CCCN1C(=O)CCc1cc2n(n1)CCCNC2 (stereo not given),9.259
13,COCCNC(=O)C[C@@H]1COC[C@H]2CN(C(=O)C3CCOCC3)C[C@@H]12,115.8
14,COc1ccc(C)cc1CC(=O)NC(CC(=O)O)c1ccc(F)cc1 (stereo not given),6.211
15,Cn1ccnc1CN1CCc2c(COCC3CC3)nn(C)c2C1,104.2
16,Cc1ncc(COc2cccc3c2NC(=O)CO3)s1,-10.58
17,COc1ncc(C2(O)CCN(Cc3cccs3)CC2)c(OC)n1.Cl,-7.48
18,Cc1noc(-c2ccc(N(C)Cc3cccnc3)nc2)n1,-25.91
19,CC(C)c1cc(C(=O)N2CCN(c3cccc(C(=O)O)c3)CC2)n(C)n1,1.445
20,CC(C)N1CCC(Nc2ccn(C)n2)C1=O (stereo not given),-18.51
21,CCOC1COC2(CCN(CC3CC3)CC2)C1.O=C(O)C(F)(F)F (stereo not given),97.53
22,CN(C)C(=O)[C@H]1C[C@@H]2CN(C(=O)NCC3CCCCC3)C[C@H]1O2,-9.234
23,CCN(Cc1ccncc1)Cc1cn(-c2ccccc2)nn1,-1.691
24,COCCN1CCC(C(=O)N(C)Cc2c[nH]c3ccc(C)cc23)C1 (stereo not given),-13.06

row,SMILES,Percent Effect [%]
1,Cc1ccc(CN2CCN(c3cc(NCCO)ncn3)CC2CCO)o1 (stereo not given),-3.553
2,CSCC(=O)N1CCOC(c2nc(C)n[nH]2)C1 (stereo not given),81.74
3,O=C(CCn1cccn1)N1CCC(c2nnc(-c3ccccn3)o2)CC1,80.52
4,O=C(NCCCOCC1CCCO1)c1cccnc1N1CCCC1 (stereo not given),-6.483
5,CCn1nc(C)c(CN(CCOC)C(=O)c2cnc(C)nc2O)c1C,-5.757
6,O=C(C[S+]([O-])Cc1ccc(Cl)cc1Cl)N1CCc2sccc2C1 (stereo not given),-26.03
7,CCN(CCCNC(=O)c1ccc(C)[nH]c1=O)S(C)(=O)=O,-16.03
8,CN(C)CCO[C@H]1CN(Cc2ccco2)[C@@H]2COC[C@H]12.O=C(O)C(F)(F)F.O=C(O)C(F)(F)F,94.89
9,CN(C)C(=O)CO[C@H]1CN(Cc2cccc(C#N)c2)[C@@H]2COC[C@H]12.O=C(O)C(F)(F)F,-2.281
10,CC(C)NC(=O)[C@@H]1CN(Cc2ccc3c(c2)OCO3)C[C@H]2OCC[C@H]21.O=C(O)C(F)(F)F,-18.01
11,CCN(CC)C(C(=O)Nc1ccc2c(c1)CCC(=O)N2)c1ccccc1 (stereo not given),-21.99
12,CCN(CC1CCOC1)C(=O)c1ccc(COc2ccccc2C#N)o1 (stereo not given),0.9785
13,CC(C)n1c(=O)c2sccc2n(CC(=O)Nc2cccc(Cl)c2)c1=O,121.3
14,CCCN1CCN(Cc2cn(CCC(N)=O)c3ccccc23)CC1,5.612
15,CNC(=O)CNC1CC2(CCN(c3ncccn3)CC2)c2ccccc21.O=C(O)C(F)(F)F.O=C(O)C(F)(F)F (stereo not given),-16.8
16,CNC(=O)NCC(CO)Cc1ccccc1OC(F)(F)F (stereo not given),119.9
17,O=C(NC1COC2(CCN(Cc3cccs3)CC2)C1)c1ccccn1.O=C(O)C(F)(F)F (stereo not given),-12.32
18,CC(CC(=O)Nc1ncn(CC(=O)N2CCCCCC2)n1)C1CC1 (stereo not given),14.79
19,CSc1ccc(C(=O)N2CCOCC2c2c(C)nn(C)c2C)o1 (stereo not given),94.08
20,CCC1=N[C@@]2(CC[C@@H]3CN(CC(C)C)C[C@@H]32)C(=O)N1.O=C(O)C(F)(F)F,-10.58
21,CCOCCCNC(=O)c1nc2c(s1)CCCN2c1ccc(C)nn1.O=C(O)C(F)(F)F,-5.598
22,CC1COc2ccccc2N1C(=O)c1ccc(=O)n(C)c1 (stereo not given),-18.38
23,Cc1cccc(-n2cnc(Cl)c2C(=O)O)c1,93.89
